# Experimental data reported in PubChem BioAssay (EPA / NIEHS).
# Inconclusive results are not listed. The source made the active and inactive calls. How the source made its calls, unless noted: active means hit-call score of the fitted dose curve at least 0.9, where 1 is the maximum; inactive means score below 0.9.
# Columns and labels:
# [1] = target: Nuclear respiratory factor 1 (Homo sapiens) (UniProt Q16656); assay: ATG_NRF1_CIS: Attagene CIS-FACTORIAL HepG2 Assay for human Nuclear Respiratory Factor 1 (NRF1) Orphan Gene (AID 2282987); conditions: HepG2 NRF1 cis-element reporter, Attagene multiplex; actives raise or lower the signal
# Outline: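 Using DMSO as baseline, gain- or loss-of-signal was fitted for reporter mRNA levels in HepG2 cells transiently transfected with cis-regulated reporter units. Samples were taken 24 h after dosing and read by RT-PCR with capillary electrophoresis.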
# [2] = ATG_NFI_CIS: Attagene CIS-FACTORIAL HepG2 Assay for human Nuclear Factor I (NFI) (AID 2282989); conditions: HepG2 cis-regulatory reporter, NFI response element transcription; actives raise or lower the signal
# Outline: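 Transfected HepG2 liver cells, exposed 24 h, supplied total RNA for oligo(dT) reverse transcription and reporter-specific PCR. Labelled, HpaI-cut fragments were sized by capillary electrophoresis; DMSO set the baseline for bidirectional fitting.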
# [3] = target: Myc proto-oncogene protein (Homo sapiens) (UniProt P01106); assay: ATG_Myc_CIS: Attagene CIS-FACTORIAL HepG2 Assay for human Myelocytomatosis (Myc) Proto-Oncogene Transcription Factor (AID 2282990); conditions: HepG2, Attagene cis-reporter transcription factor activity; actives raise or lower the signal
# Outline: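 After 24 h chemical treatment of HepG2 cells carrying multiplexed cis-regulated reporter constructs, reporter transcripts quantified by RT-PCR and capillary electrophoresis of fluorescent fragments. Gain or loss fitted against DMSO baseline.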
# [4] = ATG_NF_kB_CIS: Attagene CIS-FACTORIAL HepG2 Assay for human Nuclear Factor Kappa B (NF-kB) (AID 2282991); conditions: HepG2 Attagene cis-factorial NF-kB reporter mRNA; actives raise or lower the signal
# Outline: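 Endpoint from a 52-component multiplexed HepG2 reporter panel: cis-regulated transcription units transiently transfected, 24 h dosing, reporter mRNA quantified by RT-PCR and capillary electrophoresis, scored as increase or decrease against DMSO.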
# [5] = ATG_NRF2_ARE_CIS: Attagene CIS-FACTORIAL HepG2 Assay for human Nuclear Factor Erythroid 2 Related Factor 2 (NFR2) response to Antioxidant Response Elements (ARE) (AID 2282992); conditions: HepG2 Attagene ARE/NRF2 reporter, transcription factor activity; actives raise or lower the signal;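 on AC50: reporter mRNA level measured by RT-PCR and capillary electrophoresis fluorescence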
# Outline: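 Transient MRTU transfection of HepG2; 24 h compound exposure; TriZol RNA, RT with oligo(dT), PCR, 6-FAM primer extension, HpaI cut, CE. Bidirectional fit vs DMSO.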
# [6] = ATG_Oct_MLP_CIS: Attagene CIS-FACTORIAL HepG2 Assay for human Octamer-Binding Transcription Factor (Oct) (AID 2282993); conditions: HepG2 Attagene cis-factorial Oct reporter, mRNA; actives raise or lower the signal
# Outline: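 Using HepG2 cells bearing transfected cis-reporter constructs, mRNA induction was read after 24 h by fluorescent RT-PCR and capillary electrophoresis, with DMSO defining baseline for gain- or loss-of-signal fits.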
# [7] = target: Cellular tumor antigen p53 (Homo sapiens) (UniProt P04637); assay: ATG_p53_CIS: Attagene CIS-FACTORIAL HepG2 Assay for human p53 Transcription Factor (AID 2282994); conditions: HepG2 p53 cis-element reporter, Attagene mRNA; actives raise or lower the signal
# Outline: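 HepG2, transient MRTU transfection (cis promoter elements, endogenous TFs); 24 h dosing; RNA isolation, RT-PCR, 6-FAM primer extension, HpaI digest, CE fluorescence; bidirectional fit vs DMSO.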
# [8] = BSK_3C_TissueFactor: BioMAP Diversity Plus: 3C Assay for Tissue Factor Biomarker Activity (AID 2282997); conditions: BioMAP 3C HUVEC, tissue factor biomarker readout; actives raise or lower the signal
# Outline: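 Dosing of human umbilical vein endothelial cells preceded a 24 h incubation. Tissue Factor was then read by ELISA, with increases and decreases both scored relative to DMSO controls.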
# [9] = BSK_3C_uPAR: BioMAP Diversity Plus: 3C Assay for Urokinase-type plasminogen activator receptor (uPAR) Biomarker Activity (AID 2282998); conditions: BioMAP 3C HUVEC, uPAR biomarker ELISA; actives raise or lower the signal
# Outline: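 In this endothelial cell-based assay, human umbilical vein primary cells were treated with chemicals and harvested at 24 h. uPAR was quantified using ELISA, with gains or losses fitted relative to DMSO controls.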
# [10] = BSK_3C_VCAM1: BioMAP Diversity Plus: 3C Assay for Vascular cell adhesion molecule 1 (VCAM1) Biomarker Activity (AID 2282999); conditions: BioMAP 3C HUVEC, VCAM1 ELISA, cytokine-stimulated; actives raise or lower the signal
# Outline: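 Endothelial cells from human umbilical vein are treated with test chemical. At 24 h, VCAM-1 is measured by ELISA, and responses in either direction are fitted relative to DMSO.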
# [11] = BSK_4H_Eotaxin3: BioMAP Diversity Plus: 4H Assay for Eotaxin 3 Biomarker Activity (AID 2283000); conditions: primary human endothelial cells (HUVEC); actives raise or lower the signal;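 on outcome: CCL26 protein level quantified by ELISA in parallel with SRB cytotoxicity check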
# Outline: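 Human umbilical vein endothelial cells (BSK_4H system) dosed with test chemical; Eotaxin-3 (CCL26) measured by ELISA 24 h after dosing. Bidirectional curve fitting relative to DMSO negative control as baseline.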
# [12] = target: human Peroxisome Proliferator-activated Receptor alpha (PPARa), PPARA (gene 5465) (UniProt Q07869); assay: ATG_PPARa_TRANS: Attagene TRANS-FACTORIAL HepG2 Assay for human Peroxisome Proliferator-activated Receptor alpha (PPARa) (AID 2283001; active means hit-call score of the fitted dose curve at least 0.9, where 1 is the maximum)
# Outline: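 Read-out is fluorescence of reporter cDNA fragments resolved by capillary electrophoresis after RT-PCR. Human HepG2 liver cells carried transfected PPARa-Gal4 chimera and GAL4-UAS reporter units, treated 24 h; activity scored as increase over DMSO.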
# [13] = BSK_3C_Proliferation: Cell Proliferation Assessment in the BioMAP Diversity Plus: 3C Assay (AID 2283006); conditions: primary human endothelial cells (HUVEC);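 on AC50: potency may reflect either rise or fall in cell number versus DMSO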
# Outline: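 Subconfluent HUVEC (3C system) cultured with chemical; relative cell number read at 48 h by sulforhodamine B total-protein staining (0.1% SRB after 10% TCA fixation, 560 nm). Bidirectional fit relative to DMSO.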
# [14] = target: Peroxisome proliferator-activated receptor gamma (Homo sapiens) (UniProt P37231); assay: ATG_PPARg_TRANS: Attagene TRANS-FACTORIAL HepG2 Assay for human Peroxisome Proliferator-activated Receptor-gamma (PPARg) (AID 2283007; active means hit-call score of the fitted dose curve at least 0.9, where 1 is the maximum)
# Outline: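 Endpoint reflects upward reporter mRNA change versus DMSO controls. Setup: transiently transfected HepG2, GAL4-UAS reporters driven by chimeric NR-Gal4, 24 h incubation, RT-PCR with capillary electrophoresis read-out.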
# [15] = target: Nuclear receptor subfamily 1 group I member 2 (Homo sapiens) (UniProt O75469); assay: ATG_PXR_TRANS: Attagene TRANS-FACTORIAL HepG2 Assay for human Pregnane X Receptor (PXR) (AID 2283008; active means hit-call score of the fitted dose curve at least 0.9, where 1 is the maximum)
# Outline: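 Read-out is fluorescence of labelled reporter cDNA fragments separated by capillary electrophoresis after RT-PCR and HpaI digestion. Source: HepG2 cells carrying PXR-GAL4/UAS reporter constructs, treated 24 h; activity fitted upward relative to DMSO.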
# [16] = target: human Retinoic Acid Receptor gamma (RARg), RARG (gene 5916) (UniProt P13631); assay: ATG_RARg_TRANS: Attagene TRANS-FACTORIAL HepG2 Assay for human Retinoic Acid Receptor gamma (RARg) (AID 2283009; active means hit-call score of the fitted dose curve at least 0.9, where 1 is the maximum)
# Outline: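 HepG2 transiently transfected with GAL4-UAS reporter units and chimeric NR-Gal4 constructs; 24 h compound exposure. Reporter mRNA quantified by RT-PCR, FAM labeling, HpaI digestion and capillary electrophoresis; gain-of-signal versus DMSO.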
# [17] = target: human Retinoic Acid Receptor beta (RARb), RARB (gene 5915) (UniProt P10826); assay: ATG_RARb_TRANS: Attagene TRANS-FACTORIAL HepG2 Assay for human Retinoic Acid Receptor beta (AID 2283004; active means hit-call score of the fitted dose curve at least 0.9, where 1 is the maximum)
# Outline: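 Induction of reporter mRNA from a chimeric RARb-Gal4 construct was measured by RT-PCR, FAM labelling, HpaI digestion and capillary electrophoresis. Measurements followed 24 h compound treatment of transiently transfected human HepG2 liver cells, with DMSO as baseline.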
# [18] = target: Retinoic acid receptor alpha (Homo sapiens) (UniProt P10276); assay: ATG_RARa_TRANS: Attagene TRANS-FACTORIAL HepG2 Assay for human Retinoic Acid Receptor alpha (RARa) (AID 2283005; active means hit-call score of the fitted dose curve at least 0.9, where 1 is the maximum;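 on AC50: potency for increased reporter signal meaning RARa activation over DMSO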)
# Outline: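 Reporter transcripts, measured by RT-PCR with fluorescent labeling and capillary electrophoresis after 24 h dosing, reflect activity of an exogenous human RARa–GAL4 fusion in transiently transfected HepG2. Fitted for increase relative to DMSO.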
# [19] = target: human Peroxisome Proliferator-activated Receptor delta (PPARd), PPARD (gene 5467) (UniProt Q03181); assay: ATG_PPARd_TRANS: Attagene TRANS-FACTORIAL HepG2 Assay for human Peroxisome Proliferator-activated Receptor delta (PPARd) (AID 2283002; active means hit-call score of the fitted dose curve at least 0.9, where 1 is the maximum)
# Outline: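 Read-out is induced reporter mRNA, quantified by RT-PCR with fluorescent labelling and capillary electrophoresis after 24 h dosing. Cells are HepG2 transiently carrying multiple GAL4-UAS reporter units driven by exogenous NR-GAL4 chimeras; DMSO serves as baseline.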
# [20] = read-out: Intercellular Adhesion Molecule 1 (ICAM1), ICAM1 (gene 3383); assay: BSK_3C_ICAM1: BioMAP Diversity Plus: 3C Assay for Intercellular Adhesion Molecule 1 (ICAM1) Biomarker Activity (AID 2283003); conditions: primary human endothelial cells (HUVEC); actives raise or lower the signal
# Outline: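 HUVEC primary cells stimulated under 3C conditions; ICAM1 measured by ELISA 24 h after compound dosing. Curves fitted bidirectionally against the DMSO baseline. Overt cytotoxicity checked by SRB staining of parallel cultures.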
# Sequence of human Peroxisome Proliferator-activated Receptor alpha (PPARa), PPARA (gene 5465) (Q07869 whole entry, looked up, the tested form may be a part): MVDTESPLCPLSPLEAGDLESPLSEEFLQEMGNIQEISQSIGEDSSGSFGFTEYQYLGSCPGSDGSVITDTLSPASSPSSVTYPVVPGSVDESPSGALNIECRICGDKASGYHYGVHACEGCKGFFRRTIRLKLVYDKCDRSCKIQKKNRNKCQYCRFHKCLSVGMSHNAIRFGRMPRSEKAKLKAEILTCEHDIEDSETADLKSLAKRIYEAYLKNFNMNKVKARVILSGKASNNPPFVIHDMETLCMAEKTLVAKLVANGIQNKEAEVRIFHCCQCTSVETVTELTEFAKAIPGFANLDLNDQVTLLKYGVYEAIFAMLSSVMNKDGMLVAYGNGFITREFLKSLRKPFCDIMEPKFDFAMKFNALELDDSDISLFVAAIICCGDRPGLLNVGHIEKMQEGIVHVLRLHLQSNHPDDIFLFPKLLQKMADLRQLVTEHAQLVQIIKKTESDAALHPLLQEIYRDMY
# Sequence of human Retinoic Acid Receptor beta (RARb), RARB (gene 5915) (P10826 whole entry, looked up, the tested form may be a part): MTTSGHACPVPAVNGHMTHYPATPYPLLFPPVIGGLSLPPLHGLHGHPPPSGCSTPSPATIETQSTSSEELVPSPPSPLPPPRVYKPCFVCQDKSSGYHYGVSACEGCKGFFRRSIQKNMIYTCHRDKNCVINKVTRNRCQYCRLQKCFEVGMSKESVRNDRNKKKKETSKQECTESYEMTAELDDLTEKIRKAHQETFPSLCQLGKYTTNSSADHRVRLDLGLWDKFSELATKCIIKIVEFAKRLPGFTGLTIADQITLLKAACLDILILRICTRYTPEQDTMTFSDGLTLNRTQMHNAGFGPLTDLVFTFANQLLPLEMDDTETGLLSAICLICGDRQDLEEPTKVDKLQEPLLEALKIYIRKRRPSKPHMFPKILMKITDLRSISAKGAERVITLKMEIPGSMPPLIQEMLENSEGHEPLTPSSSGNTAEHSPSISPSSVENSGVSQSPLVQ
# Sequence of Peroxisome proliferator-activated receptor gamma (Homo sapiens) (P37231 whole entry, looked up, the tested form may be a part): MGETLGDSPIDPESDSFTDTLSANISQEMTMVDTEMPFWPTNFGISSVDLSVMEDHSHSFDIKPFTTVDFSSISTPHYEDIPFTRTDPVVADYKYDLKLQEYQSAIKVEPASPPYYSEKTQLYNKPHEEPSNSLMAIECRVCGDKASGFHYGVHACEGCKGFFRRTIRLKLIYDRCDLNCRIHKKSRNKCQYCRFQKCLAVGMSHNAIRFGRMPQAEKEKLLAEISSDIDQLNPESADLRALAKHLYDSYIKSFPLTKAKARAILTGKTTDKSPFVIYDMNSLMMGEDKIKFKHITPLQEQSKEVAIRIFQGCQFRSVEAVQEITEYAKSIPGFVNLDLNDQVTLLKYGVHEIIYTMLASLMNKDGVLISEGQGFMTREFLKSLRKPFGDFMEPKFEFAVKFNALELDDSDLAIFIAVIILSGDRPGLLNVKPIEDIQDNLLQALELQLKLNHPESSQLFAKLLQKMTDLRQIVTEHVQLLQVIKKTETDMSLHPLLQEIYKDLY
# Sequence of Nuclear respiratory factor 1 (Homo sapiens) (Q16656 whole entry, looked up): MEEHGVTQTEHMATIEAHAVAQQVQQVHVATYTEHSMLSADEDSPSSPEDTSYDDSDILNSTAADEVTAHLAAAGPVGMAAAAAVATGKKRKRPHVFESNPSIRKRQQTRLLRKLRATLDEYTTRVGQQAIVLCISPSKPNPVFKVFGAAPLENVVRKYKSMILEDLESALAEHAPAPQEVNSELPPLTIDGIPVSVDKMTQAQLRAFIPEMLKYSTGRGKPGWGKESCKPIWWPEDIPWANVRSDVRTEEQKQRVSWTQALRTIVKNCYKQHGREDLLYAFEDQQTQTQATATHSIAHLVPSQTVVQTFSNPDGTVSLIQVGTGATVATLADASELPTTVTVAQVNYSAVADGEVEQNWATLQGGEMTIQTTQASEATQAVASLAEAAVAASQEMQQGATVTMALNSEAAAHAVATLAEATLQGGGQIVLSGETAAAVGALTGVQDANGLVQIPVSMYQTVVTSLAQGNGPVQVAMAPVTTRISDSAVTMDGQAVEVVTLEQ
# Sequence of Nuclear receptor subfamily 1 group I member 2 (Homo sapiens) (O75469 whole entry, looked up, the tested form may be a part): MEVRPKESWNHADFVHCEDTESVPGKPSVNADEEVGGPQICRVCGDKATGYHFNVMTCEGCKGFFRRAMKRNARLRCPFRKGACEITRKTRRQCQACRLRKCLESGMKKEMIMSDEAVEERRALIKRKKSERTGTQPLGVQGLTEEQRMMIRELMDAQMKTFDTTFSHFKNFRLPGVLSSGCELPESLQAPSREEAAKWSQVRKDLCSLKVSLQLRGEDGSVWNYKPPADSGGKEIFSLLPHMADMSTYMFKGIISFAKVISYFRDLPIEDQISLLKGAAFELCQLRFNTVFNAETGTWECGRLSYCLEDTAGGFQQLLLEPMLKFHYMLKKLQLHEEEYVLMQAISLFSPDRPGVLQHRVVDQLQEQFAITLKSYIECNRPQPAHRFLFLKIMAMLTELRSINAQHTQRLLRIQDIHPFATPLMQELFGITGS
# Sequence of human Peroxisome Proliferator-activated Receptor delta (PPARd), PPARD (gene 5467) (Q03181 whole entry, looked up, the tested form may be a part): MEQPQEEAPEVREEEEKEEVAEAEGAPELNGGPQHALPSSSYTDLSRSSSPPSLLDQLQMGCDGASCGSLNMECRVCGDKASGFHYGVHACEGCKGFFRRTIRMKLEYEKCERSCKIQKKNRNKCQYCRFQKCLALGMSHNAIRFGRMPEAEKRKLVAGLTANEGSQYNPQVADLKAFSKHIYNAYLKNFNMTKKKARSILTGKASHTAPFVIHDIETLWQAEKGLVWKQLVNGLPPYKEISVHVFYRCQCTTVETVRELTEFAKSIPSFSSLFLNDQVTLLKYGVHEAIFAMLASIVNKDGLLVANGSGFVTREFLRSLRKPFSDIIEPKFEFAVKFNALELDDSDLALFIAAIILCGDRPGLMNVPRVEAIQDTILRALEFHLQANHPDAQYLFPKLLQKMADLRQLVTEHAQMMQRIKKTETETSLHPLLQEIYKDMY
# Sequence of Myc proto-oncogene protein (Homo sapiens) (P01106 whole entry, looked up, the tested form may be a part): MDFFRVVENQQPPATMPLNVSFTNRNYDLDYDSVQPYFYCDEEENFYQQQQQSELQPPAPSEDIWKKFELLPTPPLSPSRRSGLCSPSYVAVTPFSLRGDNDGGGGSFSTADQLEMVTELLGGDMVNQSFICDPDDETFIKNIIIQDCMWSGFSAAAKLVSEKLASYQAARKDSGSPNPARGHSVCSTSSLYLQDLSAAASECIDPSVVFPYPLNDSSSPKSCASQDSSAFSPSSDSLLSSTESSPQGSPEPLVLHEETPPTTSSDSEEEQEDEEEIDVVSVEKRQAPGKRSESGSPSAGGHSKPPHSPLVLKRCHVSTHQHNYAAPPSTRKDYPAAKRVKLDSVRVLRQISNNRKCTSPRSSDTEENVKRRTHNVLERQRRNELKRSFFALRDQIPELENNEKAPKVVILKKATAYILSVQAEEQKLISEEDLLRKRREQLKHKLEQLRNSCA
# Sequence of Cellular tumor antigen p53 (Homo sapiens) (P04637 whole entry, looked up): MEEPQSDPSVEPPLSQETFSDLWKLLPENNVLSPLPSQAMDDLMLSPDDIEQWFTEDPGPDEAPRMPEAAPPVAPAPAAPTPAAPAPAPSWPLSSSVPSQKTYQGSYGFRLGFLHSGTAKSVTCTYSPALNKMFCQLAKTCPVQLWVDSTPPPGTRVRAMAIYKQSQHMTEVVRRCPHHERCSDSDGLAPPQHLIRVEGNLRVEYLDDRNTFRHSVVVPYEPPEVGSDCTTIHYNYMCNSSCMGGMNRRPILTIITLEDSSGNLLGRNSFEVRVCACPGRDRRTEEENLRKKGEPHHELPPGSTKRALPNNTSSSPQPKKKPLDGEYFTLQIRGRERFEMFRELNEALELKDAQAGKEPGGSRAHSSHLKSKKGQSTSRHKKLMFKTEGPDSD
# Sequence of Retinoic acid receptor alpha (Homo sapiens) (P10276 whole entry, looked up, the tested form may be a part): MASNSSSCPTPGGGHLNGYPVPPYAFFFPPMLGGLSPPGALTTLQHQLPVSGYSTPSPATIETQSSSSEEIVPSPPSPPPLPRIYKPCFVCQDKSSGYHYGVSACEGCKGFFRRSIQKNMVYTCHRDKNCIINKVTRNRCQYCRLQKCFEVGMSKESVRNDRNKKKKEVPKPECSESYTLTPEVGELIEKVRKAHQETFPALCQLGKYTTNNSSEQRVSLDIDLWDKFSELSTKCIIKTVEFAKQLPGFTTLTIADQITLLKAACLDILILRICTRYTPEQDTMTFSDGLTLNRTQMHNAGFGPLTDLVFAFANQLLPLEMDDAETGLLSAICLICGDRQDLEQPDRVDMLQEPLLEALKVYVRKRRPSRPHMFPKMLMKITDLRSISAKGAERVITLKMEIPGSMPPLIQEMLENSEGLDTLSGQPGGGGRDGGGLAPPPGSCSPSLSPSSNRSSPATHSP
# Sequence of human Retinoic Acid Receptor gamma (RARg), RARG (gene 5916) (P13631 whole entry, looked up, the tested form may be a part): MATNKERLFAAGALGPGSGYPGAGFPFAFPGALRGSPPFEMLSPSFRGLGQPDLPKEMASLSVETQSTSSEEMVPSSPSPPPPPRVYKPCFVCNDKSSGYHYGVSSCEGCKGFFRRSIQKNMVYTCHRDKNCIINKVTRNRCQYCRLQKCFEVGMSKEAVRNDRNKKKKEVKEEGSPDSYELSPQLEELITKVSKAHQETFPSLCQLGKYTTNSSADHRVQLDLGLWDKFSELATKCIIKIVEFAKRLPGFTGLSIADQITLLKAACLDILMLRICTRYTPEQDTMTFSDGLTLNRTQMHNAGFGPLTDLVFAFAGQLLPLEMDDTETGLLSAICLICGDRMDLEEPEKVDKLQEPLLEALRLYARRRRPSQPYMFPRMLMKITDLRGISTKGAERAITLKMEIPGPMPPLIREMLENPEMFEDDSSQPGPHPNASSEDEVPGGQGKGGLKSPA
compound,measurement,setting,value
CC(=O)Nc1ccc(N=Nc2cc(C)ccc2O)cc1,AC50,[1],27.1 µM (active)
same,outcome,[2],inactive
same,outcome,[3],inactive
same,outcome,[4],inactive
same,AC50,[5],1.42 µM (active)
same,outcome,[6],inactive
same,outcome,[7],inactive
same,outcome,[8],inactive
same,outcome,[9],inactive
same,AC50,[10],2.69 µM (active)
same,AC50,[11],20 µM (active)
same,outcome,[12],inactive
same,AC50,[13],4.08 µM (active)
same,AC50,[14],32.3 µM (active)
same,AC50,[15],14.1 µM (active)
same,outcome,[16],inactive
Nc1cc(Cl)c(N)c(Cl)c1,outcome,[1],inactive
same,outcome,[3],inactive
same,AC50,[5],9.89 µM (active)
same,outcome,[6],inactive
same,outcome,[7],inactive
same,outcome,[12],inactive
same,AC50,[17],26.5 µM (active)
same,AC50,[18],43 µM (active)
same,AC50,[15],19.8 µM (active)
same,outcome,[16],inactive
FC(F)(F)C(F)(F)C(F)(F)C(F)(F)C(F)(F)C(F)(F)CC1CO1 (stereo unspecified),outcome,[1],inactive
same,outcome,[3],inactive
same,outcome,[4],inactive
same,outcome,[5],inactive
same,outcome,[6],inactive
same,outcome,[7],inactive
same,outcome,[8],inactive
same,outcome,[9],inactive
same,outcome,[10],inactive
same,outcome,[11],inactive
same,outcome,[12],inactive
same,outcome,[17],inactive
same,outcome,[18],inactive
same,outcome,[13],inactive
same,outcome,[15],inactive
O=P(O)(O)OCCC(F)(F)C(F)(F)C(F)(F)C(F)(F)C(F)(F)C(F)(F)F,outcome,[1],inactive
same,outcome,[3],inactive
same,outcome,[4],inactive
same,outcome,[5],inactive
same,outcome,[6],inactive
same,outcome,[7],inactive
same,outcome,[8],inactive
same,outcome,[9],inactive
same,outcome,[10],inactive
same,outcome,[11],inactive
same,outcome,[19],inactive
same,outcome,[13],inactive
same,outcome,[15],inactive
CCCCCCCOC(=O)c1ccccc1C(=O)OCCCCCCC,outcome,[1],inactive
same,outcome,[3],inactive
same,outcome,[4],inactive
same,outcome,[5],inactive
same,outcome,[6],inactive
same,outcome,[7],inactive
same,outcome,[8],inactive
same,outcome,[9],inactive
same,outcome,[10],inactive
same,outcome,[11],inactive
same,outcome,[12],inactive
same,outcome,[19],inactive
same,outcome,[20],inactive
same,outcome,[13],inactive
same,AC50,[14],10.8 µM (active)
same,AC50,[15],6.29 µM (active)
C=C(C)C(=O)OCC(F)(F)C(F)(F)C(F)(F)C(F)(F)C(F)(F)C(F)(F)C(F)(F)F,outcome,[1],inactive
same,outcome,[3],inactive
same,outcome,[4],inactive
same,outcome,[5],inactive
same,outcome,[6],inactive
same,outcome,[7],inactive
same,outcome,[8],inactive
same,outcome,[9],inactive
same,outcome,[10],inactive
same,outcome,[11],inactive
same,outcome,[19],inactive
same,outcome,[17],inactive
same,outcome,[13],inactive
same,outcome,[14],inactive
same,outcome,[15],inactive
CCCCNc1ccccc1,outcome,[1],inactive
same,outcome,[3],inactive
same,outcome,[4],inactive
same,outcome,[5],inactive
same,outcome,[6],inactive
same,outcome,[7],inactive
same,outcome,[8],inactive
same,outcome,[9],inactive
same,outcome,[10],inactive
same,outcome,[11],inactive
same,outcome,[19],inactive
same,outcome,[13],inactive
same,outcome,[14],inactive
same,outcome,[15],inactive
O=C(O)C(F)(F)C(F)(F)OC(F)(F)F,outcome,[1],inactive
same,outcome,[3],inactive
same,outcome,[4],inactive
same,outcome,[5],inactive
same,outcome,[6],inactive
same,outcome,[7],inactive
same,outcome,[8],inactive
same,outcome,[9],inactive
same,outcome,[10],inactive
same,outcome,[11],inactive
same,outcome,[12],inactive
same,outcome,[17],inactive
same,outcome,[18],inactive
same,outcome,[13],inactive
same,outcome,[14],inactive
same,outcome,[15],inactive
[Co],outcome,[1],inactive
same,outcome,[3],inactive
same,outcome,[4],inactive
same,outcome,[5],inactive
same,outcome,[6],inactive
same,outcome,[7],inactive
same,outcome,[18],inactive
same,AC50,[15],22.1 µM (active)
CC(C)=CCCC(C)CCOC(=O)C(C)C (stereo unspecified),outcome,[1],inactive
same,outcome,[3],inactive
same,outcome,[4],inactive
same,outcome,[5],inactive
same,outcome,[6],inactive
same,outcome,[7],inactive
same,outcome,[12],inactive
same,outcome,[19],inactive
same,outcome,[14],inactive
same,outcome,[15],inactive
c1ccc(-c2ccccc2-c2ccccc2)cc1,outcome,[1],inactive
same,outcome,[3],inactive
same,outcome,[4],inactive
same,AC50,[5],32.9 µM (active)
same,outcome,[6],inactive
same,outcome,[7],inactive
same,outcome,[19],inactive
same,outcome,[14],inactive
same,AC50,[15],27 µM (active)
CNC(=S)NC,outcome,[1],inactive
same,outcome,[3],inactive
same,outcome,[4],inactive
same,outcome,[5],inactive
same,outcome,[6],inactive
same,outcome,[7],inactive
same,outcome,[19],inactive
same,outcome,[17],inactive
same,outcome,[15],inactive
